# Results reported in PubChem BioAssay (NCATS).
# Where “and” joins values, the source holds several entries; their conditions need not be identical. Equal entries are not always repeated. Inconclusive results are not listed. A call without a number means that no potency is given here. A number with no mark means an inactive call. Calls of active or inactive are those of the source. The call rests on the fitted dose curve; in most records, active means well fitted curve in the direction sought with a large enough effect; inconclusive means small, poorly fitted or top-dose-only effect, or another doubt; inactive means no such curve, though single readings can be large; an effect the other way counts as inactive or inconclusive.
# Assays:
# PA-1 = assay: Primary qHTS to identify gynecologic anti-cancer compounds using libraries of approved drugs and bioactive compounds (AID 1345084); settings: Gynecologic cancer cell panel viability, ATPlite luminescence, 48 h; series mostly up to 57.5 µM; further: nearly all actives have a fitted effect of over 55% in size
# In short: (§1)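 Luminescence from the ATPlite ATP-monitoring reagent indicates viable cell number; lower signal means cytotoxicity. Cells received compound 16 h after seeding and were exposed for 48 h across five concentrations.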
# SKOV3 = assay: as above; settings: Gynecologic cancer cell panel viability, ATPlite luminescence, 48 h; series mostly up to 57.5 µM
# In short: as §1
# Tov-21-G = assay: as above; settings: Gynecologic cancer cell panel viability, ATPlite luminescence, 48 h; series mostly up to 57.5 µM
# In short: as §1
# Tov112D = assay: as above; settings: Gynecologic cancer cell panel viability, ATPlite luminescence, 48 h; series mostly up to 57.5 µM
# In short: as §1
# [1] = Drug repurposing screens with cells derived from glioblastoma tumor samples (AID 1345199); settings: GBM patient neurospheres viability, ATP luminescence, 48 h; further: nearly all actives have a fitted effect of over 40% in size
# In short: (§2)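 Primary testing used CD133+ neurospheres from four GBM patients, seven concentrations, 48 h exposure and ATP-based viability; confirmation added three slower-growing patient lines.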
# astro = assay: as above; settings: viability, ATP luminescence, 48 h; series mostly up to 45.9 µM
# In short: as §2
# [2] = at 45.9 µM (top of the series), tumour line B
# [3] = at 45.9 µM (top of the series), tumour line D
# [4] = at 46 µM (top of the series), tumour line A
# [5] = at 46.1 µM (top of the series), tumour line C
# [6] = at 20 µM (top of the series), tumour line C
# [7] = at 21.2 µM (top of the series), tumour line B
# [8] = at 21.3 µM (top of the series), tumour line A
# [9] = at 21.2 µM (top of the series), tumour line D
# Potency means the concentration at half of the fitted maximal effect.
SMILES,Potency (PA-1),Potency (SKOV3),Potency (Tov-21-G),Potency (Tov112D),"activity, negative = cell killing [1, 2]","activity, negative = cell killing [1, 3]","activity, negative = cell killing [1, 4] [%]","activity, negative = cell killing [1, 5]",Potency (astro),Potency ([1]; tumour line A),"activity, negative = cell killing [1, 6] [%]","activity, negative = cell killing [1, 7] [%]","activity, negative = cell killing [1, 8] [%]","activity, negative = cell killing [1, 9] [%]"
CC(C)n1nc(-c2cc3cc(O)ccc3[nH]2)c2c(N)ncnc21,4.47 µM (active),1 µM (active) and 631 nM (active),11.2 µM (active) and 4.47 µM (active),7.94 µM (active),,,,,,,,,,
CN=C(NC#N)Nc1ccc(C2=NNC(=O)CC2C)cc1 (centres undefined),inactive,inactive,inactive,inactive,-9.56%,17.5%,-26.1,-22.3%,inactive,,,,,
Oc1cc(O)c2c(c1)O[C@H](c1ccc(O)c(O)c1)[C@H](O)C2,inactive,inactive,inactive,inactive,-5.02%,-9.16%,-28.5,-2.43%,inactive,,,,,
CCCOC(C(=O)OC1CCN(C)CC1)(c1ccccc1)c1ccccc1,inactive,inactive,inactive,inactive,,,,,,,,,,
NCCC(O)(P(=O)(O)O)P(=O)(O)O,inactive,inactive,inactive,inactive,-6.03%,-13.5%,-19.5,-12.2%,inactive,,,,,
COc1cc2c(cc1OC)[C@@H]1CC(=O)[C@@H](CC(C)C)CN1CC2,inactive,inactive,inactive,inactive,,,,1.4%,,28.2 µM (active),,,,
Cc1nc2n(c(=O)c1CCN1CCC(c3noc4cc(F)ccc34)CC1)CCC[C@H]2O,inactive,inactive,inactive,inactive,-11%,-35.1%,,-8.74%,,15.8 µM (active),,,,
COc1cc(C(=S)N2CCOCC2)cc(OC)c1OC,inactive,inactive,inactive,inactive,-7.77%,-20%,-25.7,-20.5%,inactive,,,,,
CCOC(=O)/C=C(C)/C=C/C=C(C)/C=C/c1c(C)cc(OC)c(C)c1C,inactive,inactive,inactive,inactive,,,,,,,,,,
COc1cc(OC)cc(OC)c1,inactive,inactive,inactive,inactive,-3.53%,7.76%,-12.5,-1.01%,inactive,,,,,
NC[C@H]1O[C@H](O[C@H]2[C@H](O)[C@@H](O[C@H]3O[C@H](CO)[C@@H](O)[C@H](N)[C@H]3O)[C@H](N)C[C@@H]2N)[C@H](N)[C@@H](O)[C@@H]1O,inactive,inactive,inactive,inactive,-3.08% and -15.5%,-22.4% and -15.3%,-11.7,-0.491% and -12.3%,inactive,,,,,
C=C1C(=C/C=C2\CCC[C@]3(C)[C@@H]([C@H](C)/C=C/[C@@H](O)C4CC4)CC[C@@H]23)C[C@@H](O)C[C@@H]1O,inactive,inactive,inactive,inactive,,,,,,,,,,
CC(=O)OCC(=O)[C@@]12OC(C)(C)O[C@@H]1C[C@H]1[C@@H]3C[C@H](F)C4=CC(=O)C=C[C@]4(C)[C@@]3(F)[C@@H](O)C[C@@]12C,inactive,inactive,inactive,inactive,,,,,,,-14.9,-15.5,-1.98,
COc1cccc(CCc2ccccc2OCC(CN(C)C)OC(=O)CCC(=O)O)c1 (centres undefined),inactive,inactive,inactive,inactive,,,,,,,,,,
CN1CCC[C@@H]1c1cccnc1,inactive,inactive,inactive,inactive,-7.48%,-12.9%,-29.1,-0.391%,inactive,,,,,
Cc1c(C(N)=O)cc([N+](=O)[O-])cc1[N+](=O)[O-],inactive,inactive,inactive,inactive,-3.44%,-20.3%,-15.4,1.23%,inactive,,,,,
NC(CO)(CO)CO,inactive,inactive,inactive,inactive,-1.58%,6.44%,-13.6,0.171%,inactive,,,,,
C[C@H]1[C@H](NC(=O)/C(=N/OC(C)(C)C(=O)O)c2csc(N)n2)C(=O)N1S(=O)(=O)O (stereo in doubt),inactive,inactive,inactive,inactive,,,,,inactive,,-1.55,-2.78,-17.3,9.37
CC(Cc1ccccc1)(NC(=O)CN)c1ccccc1 (centres undefined),inactive,inactive,inactive,inactive,-9.21%,3.89%,,-26.6%,inactive,20 µM (active),,,,
NCCCC[C@H](N[C@@H](CCc1ccccc1)C(=O)O)C(=O)N1CCC[C@H]1C(=O)O,inactive,inactive,inactive,inactive,,,,,inactive,,16.9,-0.103,10.9,-3.03
